Assay results: PubChem BioAssay (NCI)
This is part of a sample that, as a whole, favours compounds with a hit. Of some 79,000 tested, about 15% had one in any assay. Calls of active or inactive are those of the source. Rule as the data show it: active = growth inhibition above about 70%; inactive = the rest.

Experiment: NCI Yeast Anticancer Drug Screen. Data for the mlh1 rad18 strain (AID 175)
Conditions: S. cerevisiae mlh1 rad18 strain growth inhibition; at 50.0 µM; active compounds read high
Method in brief: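 Growth inhibition of the yeast strain was measured after compound exposure and expressed relative to vehicle-treated controls. The strain carries defined defects in DNA damage repair.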

SMILES	growth inhibition
COc1ccc2c(c1)CC/C(=C\C1(Sc3ccccc3)CC1)C2O (stereo unspecified)	-15.8% (inactive)
C[N+](C)([O-])Cc1cccc(NC(=O)c2ccc(C(=O)Nc3cccc(C[N+](C)(C)[O-])c3)cc2)c1	-7.95% (inactive)
CC1(C)C(=O)C(C)(C)C1=NN	23.9% (inactive)
CCC(CC)NCCCNc1cc(OC)cc2cccnc12	48.6% (inactive)
CC(C)OC(=O)N[C@@H]1c2ccccc2CC[C@H]1I	3.55% (inactive)
c1ccc(-c2cc(-c3ccccc3)c(-c3ccccc3)c(-c3ccccc3)c2)cc1	13% (inactive)
